Assay results reported in PubChem BioAssay AID504882 (Broad Institute, 2011).
About 290 (24%) of roughly 1,200 compounds were called active. Inconclusive results (about 9%) are left out. The list is a sample of the results. Measured potencies and affinities stand elsewhere. A number with no mark means an inactive call. The rule behind the calls is not given here.

Experiment: LCL viability reduction – cell-based, plate reader, cherry-picks, set 2, cytotoxicity control, dose response (AID 504882);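 note: 0% = neutral control wells and -100% = positive control wells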
Conditions: EBV lymphoblastoid cells (LCL) viability; series mostly up to 19.5 µM; activity change, negative = cytotoxicity: at the top concentration

Row | SMILES | activity change, negative = cytotoxicity
1 | CCCCCCCCOC(=O)/C=C/c1c(C)[nH]c(=O)[nH]c1=O | 31.3%
2 | COC(=O)c1ccc(COc2ccccc2/C=C/C(=O)c2ccc(OCC(=O)O)cc2)cc1 | 15%
3 | CC(C)Oc1ccc(C(=O)Nc2nnc(SCC(=O)N3CCOCC3)s2)cc1 | 14.2%
4 | COC(=O)CCNc1ccc2c(c1)OCCO2 | 21.3%
5 | COc1ccc2[nH]c3c(=O)n(CCCCC(=O)N4CCC(C(N)=O)CC4)c(=S)[nH]c3c2c1 | 9.32%
6 | Cc1c(/C(O)=C2/C(=O)C(=O)N(CCN3CCOCC3)C2c2ccccn2)cnn1-c1ccccc1 (stereo unspecified) | 12%
7 | O=[N+]([O-])c1cc(/C=N\O)ccc1Oc1ccc(F)cc1 | -4.12%
8 | CCOc1ccc(Nc2ncnc3ccc([N+](=O)[O-])cc23)cc1 | 10.8%
9 | O=[N+]([O-])c1ccc(/C=N/Nc2cc(Cl)nc(-c3ccccc3)n2)cc1 | -40.7%
10 | COc1ccc(NC(=O)COC(=O)/C=C/c2ccc(OC)c(S(=O)(=O)N3CCOCC3)c2)cc1 | 17%
11 | Cc1nc(N)nc(N)c1/C=C/C(C)(C)c1ccc(Cl)cc1 | -24.8%
12 | COc1cc2cc(C(=O)N3CCN(c4ccccc4OC)CC3)[nH]c2cc1OC | 3.74%
13 | Cc1ccc(C(=O)NCCc2cccs2)cc1 | 4.45%
14 | C=CCN1CCc2cc(O)c(O)cc2C(c2ccccc2)C1 (stereo unspecified) | 9.24%
15 | CCON1C(=O)C2(CCCCC2)C(=O)C12C=CCCC2 (stereo unspecified) | 7.9%
16 | Cc1nc(C)n(C(C)CNC(=O)c2ccco2)n1 (stereo unspecified) | 24.6%
17 | COc1ccc(C(c2sc3nc(C)nn3c2O)N2CCC(C(N)=O)CC2)cc1OC (stereo unspecified) | 18%
18 | Cc1cc(C(=O)COc2cccnc2[N+](=O)[O-])c(C)n1-c1ccccc1F | -2.29%

Row | SMILES | activity change, negative = cytotoxicity
19 | O=C(NCCc1cn2ccccc2n1)C1CCCCC1 | 48.6%
20 | COc1ccc(-c2cc3nc(-c4ccccc4)cc(N4CCCC(O)C4)n3n2)cc1 (stereo unspecified) | 7.77%
21 | O=C(CCc1ccccc1Cl)N1CCN(S(=O)(=O)c2ccccc2)CC1 | 19.5%
22 | CC[C@]1(C(=O)OC)[C@H]2C(=O)N(Cc3ccccc3)C(=O)[C@H]2[C@H]2CN=C(SCc3ccc(Cl)cc3)N21 | -9.77%
23 | CCn1nc(C(=O)Nc2nc(-c3ccccn3)cs2)c2ccccc2c1=O | -6.58%
24 | CCc1sc(C(=O)Nc2ncccc2O)cc1C | 15.5%
25 | Cc1ccc2oc(C(=O)Nc3ccc(S(=O)(=O)Nc4onc(C)c4C)cc3)c(C)c2c1 | 10.1%
26 | CCC(C)(C)NC(=O)C(c1ccc(F)cc1)N(CCOC)C(=O)CCC(=O)Nc1nccs1 (stereo unspecified) | 6.17%
27 | CCOC(=O)c1c(NC(=O)C2C3CCC(O3)C2C(=O)O)sc(C)c1-c1ccc(F)cc1 (stereo unspecified) | 3.06%
28 | CC1CCc2nc(N)c(C#N)c(-c3cccnc3)c2C1 (stereo unspecified) | -1.89%
29 | CCSC1=C(C#N)C(c2ccc(C)o2)CC(=O)N1 (stereo unspecified) | 14.3%
30 | Cc1cc(=O)[nH]c(=S)[nH]1 | 1.02%
31 | COc1ccc(S(=O)(=O)N2CCN(C(=S)NCC3CCCO3)CC2)cc1OC (stereo unspecified) | 0.386%
32 | CCOc1ccc(N/C=C/C(=O)c2ccccc2)cc1 | -11.9%
33 | Cc1c(NC(=O)c2cccc(NC(=O)COc3ccccc3C#N)c2)c(=O)n(-c2ccccc2)n1C | 25.6%
34 | Cn1cc(S(=O)(=O)N2CCN(C(=O)c3ccco3)CC2)c(=O)n(C)c1=O | 12.2%
35 | CSc1oc(-c2ccc(F)cc2)nc1S(=O)(=O)c1ccc(F)cc1 | 17.1%
36 | C=CCN1CCN(C(CC(C)C)c2nnnn2CCOC)CC1 (stereo unspecified) | 24.7%
